In PubChem BioAssay (NCATS):
Records with an inconclusive call do not appear. Calls of active or inactive are those of the source. Unless noted, the call rests on the fitted dose curve; in most records, active means well fitted curve in either direction with a large enough effect (not every such curve was filed as active); inconclusive means small, poorly fitted or top-dose-only effect, or another doubt; inactive means flat fitted curve, though single readings scatter.

Assays:
[1] = molecular target: Lysosomal acid glucosylceramidase (Homo sapiens) (UniProt P04062); test: Glucocerebrosidase-p2 (AID 348; in the data active means potency below about 10 µM; further: potency means the concentration at half of the fitted maximal effect); conditions: purified GBA, blue fluorogenic substrate, 40 min
Outline: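 Compounds titrated from 0.6 nM upwards against 0.2 nM enzyme in pH 5.9 citric acid/KH2PO4, taurocholate, tween-20; blue fluorogenic substrate 80 uM, 40 min room temperature, stopped and read Ex 365/Em 440 for AC50.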

[2] = AP1 Signaling Pathway (AID 357); conditions: ME-180 AP-1-bla reporter, EGF-induced, beta-lactamase ratio, 5 h; at 7.69 µM (top of the series) unless noted;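 further: ME-180 reporter cells stimulated with EGF at its EC50 level; on the % scale 0 is the no-effect control and ±100 the full control effect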
Outline: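 Titration-series screen for positive or negative modulators of EC50 EGF-induced signaling in ME-180 cells carrying an AP-1-driven beta-lactamase reporter. After 5 hours at 37 degrees Celsius, CCF4 460nm/530nm emission ratio gave %Activity; AC50 values derived.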

[3] = molecular target: Cytochrome P450 1A2 (Homo sapiens) (UniProt P05177); test: p450-cyp1a2 (AID 410; calls by dose curve; further: potency means the concentration at half of the fitted maximal effect;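 on activity change, negative = inhibition: -100% = full effect of reference inhibitor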); conditions: recombinant CYP1A2, luciferin-ME demethylation, luminescence; series mostly up to 57 µM
Outline: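 Luminescent readout of luciferin formed from Luciferin-ME by human CYP1A2; data normalized against complete inhibition by 57 uM furafylline. Enzyme 20nM, substrate 100uM at Km, 100mM KPO4 buffer, 60 min reaction at room temperature.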

[4] = NFAT Signaling Pathway (AID 444); conditions: Jurkat NFAT-bla M1, carbachol, beta-lactamase ratio, 5 h; at 7.69 µM (top of the series) unless noted;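 further: carbachol stimulus at about its EC50 of 1 µM final; on the % scale 0 is the no-effect control and ±100 the full control effect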
Outline: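 Jurkat cells carrying an NFAT-driven β-lactamase reporter and co-transfected muscarinic M1 receptor were treated with compound plus carbachol (1 uM final, an EC50 level) for 5 h at 37 °C. CCF4 loading followed for 1 h at RT; 460/530 nm ratio gave %activity.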

[5] = Stat Signaling Pathway (AID 446); conditions: ME-180 SIE beta-lactamase reporter, IL-6 stimulated, 5 h; at 7.69 µM (top of the series) unless noted;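 further: ME-180 cervical cancer cells given 40 pM IL-6 alongside compound; SIE-controlled beta-lactamase reporter measured as 460/530 nm FRET emission ratio; on the % scale 0 is the no-effect control and ±100 the full control effect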
Outline: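 Screening format detects activators and inhibitors alike: ME-180 SIE-bla cells stimulated at 40 pM IL-6 for 5 hrs with compound, then dual-emission beta-lactamase read at 405 nm excitation.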

[6] = molecular target: Mitogen-activated protein kinase 10 (Mus musculus) (UniProt Q61831); test: JNK3 AlphaScreen Assay (AID 530); conditions: JNK3 lysate, c-Jun phosphorylation; series mostly up to 57.1 µM;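 further: kinase came from lysate of stimulated human HepG2 cells; signal reports phosphorylation of biotinylated GST-cJun 1-79 at Ser73 with 10 µM ATP; on the % scale 0 is the no-effect control and ±100 the full control effect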
Outline: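 Inhibitors reduce antibody binding to phosphorylated biotin-cJun, lowering AlphaScreen luminescence. Lysates from HepG2 cells pre-activated by IL-1beta plus TNF-alpha supplied JNK3; compounds were titrated.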

[7] = molecular target: 3',5'-cyclic-AMP phosphodiesterase 4B (Homo sapiens) (UniProt Q07343); test: qHTS Assay for Inhibitors of PDE-IV (AID 607; active means well fitted activation curve with a large enough effect in the main read-out, with a control signal flat, not every such curve was filed as active; further: % of control where 0% means no effect); conditions: HEK293 ACTOne CNG channel cells, membrane potential fluorescence; series mostly up to 22.9 µM
Outline: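 The readout is membrane depolarisation from a cAMP-sensing CNG channel, detected with a potential dye at ex 535/em 590. Cells were HEK293-derived (endogenous PDE-IV) at 1000 cells/well, titrated up to 22.9 uM final.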

[8] = molecular target: Cytochrome P450 2C9 (Homo sapiens) (UniProt P11712); test: qHTS Assay for Inhibitors and Substrates of Cytochrome P450 2C9 (AID 883; active means well fitted curve in the direction sought with a large enough effect; an effect the other way counts as inactive or inconclusive; further: nearly all actives have a fitted effect of over 60% in size; further: potency means the concentration at half of the fitted maximal effect); conditions: recombinant CYP2C9, luciferin-H luminescence, 60 min; series mostly up to 57.1 µM
Outline: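 Human CYP2C9 (10nM) hydroxylated Luciferin-H (100uM, at its KM) to luciferin in 25mM KPO4. Compound was preincubated 10 min at 37C, then NADPH regeneration started a 60 min reaction at 37C. Luminescence was read after detection reagent, normalized to 57uM sulphaphenazole.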

[9] = molecular target: Cytochrome P450 3A4 (Homo sapiens) (UniProt P08684); test: qHTS Assay for Inhibitors and Substrates of Cytochrome P450 3A4 (AID 884; active means well fitted curve in the direction sought with a large enough effect; an effect the other way counts as inactive or inconclusive; further: potency means the concentration at half of the fitted maximal effect; nearly all actives have a fitted effect of over 50% in size); conditions: recombinant CYP3A4, Luciferin-PPXE luminescence; series mostly up to 57.1 µM
Outline: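 20 nM human CYP3A4 with 25 uM Luciferin-PPXE (at KM) in 200 mM KPO4, preincubated 10 min with compound; NADPH regeneration started a 60 min RT reaction. Luciferin detected by luminescence, normalized to 57 uM ketoconazole as full inhibition.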

[10] = molecular target: Cytochrome P450 3A4 (Homo sapiens) (UniProt P08684); test: qHTS Assay for Activators of Cytochrome P450 3A4 (AID 885; active means well fitted curve in the direction sought with a large enough effect; an effect the other way counts as inactive or inconclusive; further: nearly all actives have a fitted effect of over 65% in size); conditions: recombinant CYP3A4, Luciferin-PPXE luminescence, 60 min; series mostly up to 57.1 µM
Outline: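 Steps: enzyme/substrate mix dispensed; compound added, 10 min RT; NADPH regeneration solution added, 60 min RT; luciferin detection buffer stops reaction; 20 min later luminescence measured.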

[11] = molecular target: Cytochrome P450 2D6 (Homo sapiens) (UniProt P10635); test: qHTS Assay for Inhibitors and Substrates of Cytochrome P450 2D6 (AID 891; active means well fitted curve in the direction sought with a large enough effect; an effect the other way counts as inactive or inconclusive;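 further: luciferin methyl ether substrate demethylated by CYP2D6 with NADPH regeneration; on the % scale 0 is the no-effect control and ±100 the full control effect; nearly all actives have a fitted effect of over 60% in size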); conditions: recombinant CYP2D6, luciferin-ME EGE luminescence; series mostly up to 57.1 µM
Outline: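 Human CYP2D6 (5 nM) with 30 uM Luciferin-ME EGE (at Km) in 100 mM KPO4, compound preincubated 10 min, then NADPH regeneration system for 60 min at room temperature. Luciferin read by luminescence; normalized to 1.43 uM quinidine.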

[12] = qHTS Assay for Lipid Storage Modulators (AID 1519; calls by dose curve); conditions: Drosophila S3 cells, BODIPY lipid droplet/cell ratio, laser cytometry, cells loaded with oleic acid; for activity change, negative = inhibition: at 57.5 µM (top of the series)
Outline: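 Cells seeded at 5,000 per well were treated with compounds over a concentration series and loaded with oleic acid (400 uM, as added). Lipid droplet fluorescence (488 nm excitation, 500-530 nm channel) was read by laser-scanning cytometry and normalized to 20 uM Triacsin C.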

[13] = Primary qHTS for small molecule stabilizers of the endoplasmic reticulum resident proteome: Secreted ER Calcium Modulated Protein (SERCaMP) assay (AID 1508630; active means well fitted curve in the direction sought with a large enough effect; an effect the other way counts as inactive or inconclusive; further: on the % scale 0 is the no-effect control and ±100 the full control effect); conditions: SH-SY5Y GLuc-SERCaMP (Gaussia luciferase released on ER calcium loss) secretion, thapsigargin, luminescence; series mostly up to 38.4 µM
Outline: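 GLuc-SERCaMP-expressing SH-SY5Y cells, pretreated 16 h with compound, are challenged with thapsigargin to empty ER calcium stores; after 4 h, coelenterazine is added directly to the medium and luminescence is imaged.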

[14] = molecular target: Glucocorticoid receptor (Homo sapiens) (UniProt P04150); test: GR-EFC Redistribution (AID 451; calls by dose curve; further: potency means the concentration at half of the fitted maximal effect); conditions: CHO-K1 GR-EFC translocation, beta-gal luminescence, 2 h
Outline: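 CHO-K1 cells stably expressing nuclear-localized β-gal enzyme acceptor and GR fused C-terminally to the enzyme donor fragment; ligand-driven nuclear translocation restores β-gal by complementation. Compounds titrated up to 46 uM final, 2 h at 37 °C; luminescence read.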

[15] = molecular target: Cytochrome P450 2C19 (Homo sapiens) (UniProt P33261); test: qHTS Assay for Inhibitors and Substrates of Cytochrome P450 2C19 (AID 899; active means well fitted curve in the direction sought with a large enough effect; an effect the other way counts as inactive or inconclusive; further: potency means the concentration at half of the fitted maximal effect; nearly all actives have a fitted effect of over 60% in size); conditions: recombinant CYP2C19, luciferin-H EGE luminescence; series mostly up to 57.1 µM
Outline: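 Human CYP2C19 (5nM) with Luciferin-H EGE at 10uM (its KM) in 50mM KPO4 was preincubated with compound for 10 min at 37C. NADPH regeneration started a 60 min 37C reaction. Luciferin was read by luminescence, normalized to 57uM ketoconazole.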

[16] = qHTS Assay for Identification of Small Molecule Agonists for Hypoxia Response Element Signaling Pathway (AID 914; active means well fitted activation curve with a large enough effect in the signal ratio, with a control signal flat, not every such curve was filed as active; the % refers to the signal ratio; further: % of control where 0% means no effect); conditions: ME-180 (cervical carcinoma) HRE-bla reporter, beta-lactamase ratio, CoCl2, 17 h; activation: stronger effect = higher value
Outline: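 Cells were plated overnight, pin-dosed with compound in a titration series, co-stimulated with EC50 CoCl2 and incubated 17 hours at 37 degrees Celsius. CCF4 substrate was then loaded, and AC50 values came from the 460nm/530nm ratio.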

[17] = molecular target: Glucocorticoid receptor (Homo sapiens) (UniProt P04150); test: GR-GFP Redistribution (AID 450;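 active means compounds whose dose series gives a full or clear partial fitted curve of increased nuclear translocation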; further: potency means the concentration at half of the fitted maximal effect); conditions: U2OS GR-GFP nuclear translocation, laser cytometry, 2 h
[18] = molecular target: Ubiquitin carboxyl-terminal hydrolase 1 (Homo sapiens) (UniProt O94782); test: Inhibitors of USP1/UAF1: Pilot qHTS (AID 504865; active means well fitted curve in the direction sought with a large enough effect; an effect the other way counts as inactive or inconclusive; further: nearly all actives have a fitted effect of over 35% in size; further: potency means the concentration at half of the fitted maximal effect); conditions: purified USP1/UAF1, Ub-rhodamine cleavage fluorescence; series mostly up to 54.9 µM
Outline: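 1nM USP1/UAF1 + cpd, 15 min RT; start w/ Ub-Rho 150nM final; kinetic FL 480/540 nm, 6 reads q60 s. Buffer 50mM HEPES pH 7.8, 0.5mM EDTA, 1mM TCEP, 0.01% Tween-20, 0.1 mg/ml BSA.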

[19] = Confirmation and Secondary Assay for Modulators of Hemoglobin Beta Chain Splicing at IVS2 654 locus (AID 910; active means well fitted curve in the direction sought with a large enough effect; an effect the other way counts as inactive or inconclusive;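 further: per-well total GFP intensity by laser scanning cytometry after 2-day treatment; % of control where 0% means no effect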); conditions: HeLa EGFP-654 splicing reporter, GFP fluorescence, 48 h; series mostly up to 38.3 µM
Outline: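 HeLa cells stably carrying EGFP interrupted by mutant beta-globin IVS2-654 intron (CMV-driven) were treated with compound for 2 days at 37C; corrected splicing was scored as total peak GFP intensity per well (488 nm excitation, 500-520 nm emission).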

[20] = Confirmation and Secondary Assay for Modulators of Hemoglobin Beta Chain Splicing at IVS2 705 locus (AID 930; active means well fitted curve in the direction sought with a large enough effect; an effect the other way counts as inactive or inconclusive;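 further: HeLa cells stably expressing the EGFP-705 splicing reporter; GFP fluorescence per well restored by corrected splicing of the IVS2-705 intron in EGFP; % of control where 0% means no effect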); conditions: HeLa EGFP-705 splicing reporter, GFP fluorescence, 48 h; series mostly up to 38.3 µM
Outline: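 Splice-correction reporter: EGFP cDNA split by beta-globin intron 2 bearing the 705 mutation, stably in HeLa. Compound incubation 2 days, 37C; fluorescent objects 5-250 µm summed per well.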

[21] = measured here: cell count channel max response
[22] = measured here: lipid channel max response

Lysosomal acid glucosylceramidase (Homo sapiens), sequence (P04062 whole entry, looked up): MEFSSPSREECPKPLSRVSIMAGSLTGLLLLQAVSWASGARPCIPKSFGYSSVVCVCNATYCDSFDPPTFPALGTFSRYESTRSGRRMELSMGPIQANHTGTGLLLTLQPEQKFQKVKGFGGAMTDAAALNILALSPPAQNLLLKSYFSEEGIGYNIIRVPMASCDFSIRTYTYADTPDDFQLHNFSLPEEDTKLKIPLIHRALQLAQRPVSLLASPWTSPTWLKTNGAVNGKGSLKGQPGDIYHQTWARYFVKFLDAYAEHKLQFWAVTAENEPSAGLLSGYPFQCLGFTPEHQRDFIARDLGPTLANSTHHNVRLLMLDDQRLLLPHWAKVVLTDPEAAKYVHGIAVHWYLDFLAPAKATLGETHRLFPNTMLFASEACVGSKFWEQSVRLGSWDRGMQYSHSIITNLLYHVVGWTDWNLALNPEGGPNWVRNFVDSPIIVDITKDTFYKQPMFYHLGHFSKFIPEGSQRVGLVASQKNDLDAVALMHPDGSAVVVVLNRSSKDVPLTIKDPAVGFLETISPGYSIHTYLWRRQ
3',5'-cyclic-AMP phosphodiesterase 4B (Homo sapiens), sequence (Q07343 whole entry, looked up): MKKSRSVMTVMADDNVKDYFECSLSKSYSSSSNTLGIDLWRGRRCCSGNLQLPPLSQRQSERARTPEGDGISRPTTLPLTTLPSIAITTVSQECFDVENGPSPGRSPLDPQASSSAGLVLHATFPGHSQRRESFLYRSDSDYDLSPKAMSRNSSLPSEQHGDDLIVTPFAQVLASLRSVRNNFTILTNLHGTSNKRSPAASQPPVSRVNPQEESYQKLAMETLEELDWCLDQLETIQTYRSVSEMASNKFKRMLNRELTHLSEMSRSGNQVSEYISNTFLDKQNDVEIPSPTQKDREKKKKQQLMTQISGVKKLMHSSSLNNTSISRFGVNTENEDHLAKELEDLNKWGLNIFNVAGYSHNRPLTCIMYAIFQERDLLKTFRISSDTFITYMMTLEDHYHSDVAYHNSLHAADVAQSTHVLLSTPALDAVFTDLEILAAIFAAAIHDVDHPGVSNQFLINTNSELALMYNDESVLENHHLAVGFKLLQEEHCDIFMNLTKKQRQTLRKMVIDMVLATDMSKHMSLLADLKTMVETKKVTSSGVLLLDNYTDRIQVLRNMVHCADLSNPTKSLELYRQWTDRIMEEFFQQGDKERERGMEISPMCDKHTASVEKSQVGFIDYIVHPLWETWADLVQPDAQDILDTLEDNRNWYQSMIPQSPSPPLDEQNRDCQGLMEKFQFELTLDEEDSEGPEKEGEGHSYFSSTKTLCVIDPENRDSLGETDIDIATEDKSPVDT
Cytochrome P450 3A4 (Homo sapiens), sequence (P08684 whole entry, looked up): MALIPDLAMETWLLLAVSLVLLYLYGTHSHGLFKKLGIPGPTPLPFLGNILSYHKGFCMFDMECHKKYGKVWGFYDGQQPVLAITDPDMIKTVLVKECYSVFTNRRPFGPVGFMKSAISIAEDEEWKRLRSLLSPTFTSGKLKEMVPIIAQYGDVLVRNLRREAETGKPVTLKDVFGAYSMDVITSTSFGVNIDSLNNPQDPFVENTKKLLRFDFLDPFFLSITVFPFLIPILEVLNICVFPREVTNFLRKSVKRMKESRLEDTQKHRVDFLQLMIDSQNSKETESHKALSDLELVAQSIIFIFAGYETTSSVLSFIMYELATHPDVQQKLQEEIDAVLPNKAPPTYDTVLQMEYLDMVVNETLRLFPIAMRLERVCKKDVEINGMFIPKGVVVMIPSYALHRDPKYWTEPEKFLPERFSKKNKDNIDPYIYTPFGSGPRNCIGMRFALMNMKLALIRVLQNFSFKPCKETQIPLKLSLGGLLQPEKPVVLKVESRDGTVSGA
Glucocorticoid receptor (Homo sapiens), sequence (P04150 whole entry, looked up, the tested form may be a part): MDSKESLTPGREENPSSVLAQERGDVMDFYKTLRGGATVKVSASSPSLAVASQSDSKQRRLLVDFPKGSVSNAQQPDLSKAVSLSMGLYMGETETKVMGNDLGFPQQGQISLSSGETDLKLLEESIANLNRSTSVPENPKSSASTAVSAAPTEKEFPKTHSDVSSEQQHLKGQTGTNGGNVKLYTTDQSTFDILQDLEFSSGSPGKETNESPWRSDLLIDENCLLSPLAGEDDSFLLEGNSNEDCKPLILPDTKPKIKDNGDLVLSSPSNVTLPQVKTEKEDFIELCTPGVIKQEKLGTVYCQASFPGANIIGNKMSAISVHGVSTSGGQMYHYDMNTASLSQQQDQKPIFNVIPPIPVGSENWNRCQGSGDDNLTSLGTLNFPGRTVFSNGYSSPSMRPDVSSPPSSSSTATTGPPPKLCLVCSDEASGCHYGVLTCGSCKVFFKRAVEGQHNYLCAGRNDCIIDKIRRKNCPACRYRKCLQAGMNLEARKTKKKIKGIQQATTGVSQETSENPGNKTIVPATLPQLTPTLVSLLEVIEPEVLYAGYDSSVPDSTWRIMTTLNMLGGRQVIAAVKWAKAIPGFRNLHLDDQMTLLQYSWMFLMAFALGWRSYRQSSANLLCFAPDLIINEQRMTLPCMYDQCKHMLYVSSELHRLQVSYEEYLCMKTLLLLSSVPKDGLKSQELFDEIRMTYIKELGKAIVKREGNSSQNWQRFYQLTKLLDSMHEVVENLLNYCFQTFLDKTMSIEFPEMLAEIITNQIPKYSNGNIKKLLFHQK
Cytochrome P450 1A2 (Homo sapiens), sequence (P05177 whole entry, looked up): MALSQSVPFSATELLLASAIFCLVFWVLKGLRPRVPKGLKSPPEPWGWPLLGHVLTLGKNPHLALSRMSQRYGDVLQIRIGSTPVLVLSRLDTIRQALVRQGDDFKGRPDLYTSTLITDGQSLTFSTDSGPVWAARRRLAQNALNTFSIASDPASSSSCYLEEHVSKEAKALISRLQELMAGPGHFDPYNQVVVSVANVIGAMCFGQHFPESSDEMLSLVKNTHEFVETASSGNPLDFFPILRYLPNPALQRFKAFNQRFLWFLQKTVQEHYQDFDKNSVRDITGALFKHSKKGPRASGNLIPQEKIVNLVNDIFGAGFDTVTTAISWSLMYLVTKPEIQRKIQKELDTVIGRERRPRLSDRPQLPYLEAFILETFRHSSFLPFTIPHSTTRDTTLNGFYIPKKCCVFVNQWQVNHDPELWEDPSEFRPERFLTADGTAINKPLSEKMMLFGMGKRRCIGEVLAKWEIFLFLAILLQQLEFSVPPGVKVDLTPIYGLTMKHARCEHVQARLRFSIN
Ubiquitin carboxyl-terminal hydrolase 1 (Homo sapiens), sequence (O94782 whole entry, looked up): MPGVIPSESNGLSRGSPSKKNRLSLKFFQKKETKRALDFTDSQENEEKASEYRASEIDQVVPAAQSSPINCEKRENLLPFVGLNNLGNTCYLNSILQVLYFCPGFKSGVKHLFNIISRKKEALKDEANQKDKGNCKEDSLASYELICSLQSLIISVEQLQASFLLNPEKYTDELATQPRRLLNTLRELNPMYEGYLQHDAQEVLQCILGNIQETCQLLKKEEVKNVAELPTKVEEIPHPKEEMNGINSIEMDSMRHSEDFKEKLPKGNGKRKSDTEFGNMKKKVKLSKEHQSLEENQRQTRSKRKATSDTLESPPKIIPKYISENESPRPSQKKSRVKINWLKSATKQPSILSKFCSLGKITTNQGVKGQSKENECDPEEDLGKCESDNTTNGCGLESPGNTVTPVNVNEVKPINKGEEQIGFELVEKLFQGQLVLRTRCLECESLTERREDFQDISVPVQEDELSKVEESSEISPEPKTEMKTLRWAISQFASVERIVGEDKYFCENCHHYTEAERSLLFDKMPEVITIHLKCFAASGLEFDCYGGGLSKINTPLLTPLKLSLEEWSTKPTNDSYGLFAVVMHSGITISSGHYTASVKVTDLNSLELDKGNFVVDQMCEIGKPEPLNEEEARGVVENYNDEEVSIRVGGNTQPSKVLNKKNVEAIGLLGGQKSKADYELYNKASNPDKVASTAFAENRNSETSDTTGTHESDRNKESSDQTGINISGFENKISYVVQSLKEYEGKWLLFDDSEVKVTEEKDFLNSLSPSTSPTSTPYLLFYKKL
Cytochrome P450 2C19 (Homo sapiens), sequence (P33261 whole entry, looked up): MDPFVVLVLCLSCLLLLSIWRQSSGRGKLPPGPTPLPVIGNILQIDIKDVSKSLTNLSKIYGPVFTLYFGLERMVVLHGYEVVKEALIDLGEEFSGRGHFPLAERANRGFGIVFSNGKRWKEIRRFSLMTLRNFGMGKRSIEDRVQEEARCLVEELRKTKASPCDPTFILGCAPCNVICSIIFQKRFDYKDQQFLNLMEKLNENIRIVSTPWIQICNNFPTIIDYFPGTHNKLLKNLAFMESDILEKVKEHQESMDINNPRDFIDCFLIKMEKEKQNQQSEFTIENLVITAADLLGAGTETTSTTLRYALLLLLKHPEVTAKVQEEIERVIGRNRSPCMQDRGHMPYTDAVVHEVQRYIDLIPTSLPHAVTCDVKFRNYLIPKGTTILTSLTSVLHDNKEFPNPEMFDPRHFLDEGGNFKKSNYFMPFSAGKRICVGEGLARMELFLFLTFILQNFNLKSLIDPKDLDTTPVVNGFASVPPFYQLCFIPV
Cytochrome P450 2C9 (Homo sapiens), sequence (P11712 whole entry, looked up): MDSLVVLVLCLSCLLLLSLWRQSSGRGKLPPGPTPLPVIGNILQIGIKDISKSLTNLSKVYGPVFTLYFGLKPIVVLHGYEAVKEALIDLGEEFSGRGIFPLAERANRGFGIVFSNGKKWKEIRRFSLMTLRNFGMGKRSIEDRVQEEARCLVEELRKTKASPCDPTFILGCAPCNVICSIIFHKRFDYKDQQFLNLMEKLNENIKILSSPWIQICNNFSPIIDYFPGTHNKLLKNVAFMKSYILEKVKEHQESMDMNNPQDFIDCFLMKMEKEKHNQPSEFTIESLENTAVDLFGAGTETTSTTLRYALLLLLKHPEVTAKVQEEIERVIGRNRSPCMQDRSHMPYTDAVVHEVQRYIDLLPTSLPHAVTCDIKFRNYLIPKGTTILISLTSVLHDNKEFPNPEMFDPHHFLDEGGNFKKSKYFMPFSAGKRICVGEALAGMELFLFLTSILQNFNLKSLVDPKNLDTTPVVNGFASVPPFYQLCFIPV

COC(=O)N1CCC[C@@]2(CCN(c3ccncc3)C2)C1
Potency [1]: > 11.4 µM (inactive)
activity change, negative = inhibition [2]: -7.07% (inactive)
Potency [3]: inactive
activity change, negative = inhibition [4]: -14.4% (inactive)
activity, negative = inhibition [5]: -2.36% (inactive)
outcome [6]: inactive
Potency [7]: inactive
Potency [8]: inactive
Potency [9]: 3.98 µM (active)
Potency [10]: inactive
Potency [11]: inactive
activity change, negative = inhibition [12]: 4.92% (inactive)
max response [12, 21]: 18.5%
max response [12, 22]: 26.2%
Potency [13]: inactive

CS(=O)(=O)N1CCC2(CCCN(c3ccncc3)C2)CC1
Potency [1]: > 11.4 µM (inactive)
activity change, negative = inhibition [2]: 10.1% (inactive)
Potency [3]: inactive
activity change, negative = inhibition [4]: -14.2% (inactive)
activity, negative = inhibition [5]: -2.99% (inactive)
Potency [14]: > 46 µM (inactive)
outcome [6]: inactive
Potency [7]: inactive
Potency [8]: 0.0794 µM (active)
Potency [15]: 1.26 µM (active)
activation [16]: 20.8% (inactive)
Potency [13]: inactive

COc1ccc(CNc2ncnc3ccc(-c4cccnc4)cc23)c(OC)c1
Potency [1]: > 11.4 µM (inactive)
Potency [3]: 0.398 µM (active)
activity change, negative = inhibition [4]: 29.9% (inactive)
activity, negative = inhibition [5]: 2.05% (inactive)
Potency [17]: > 46 µM (inactive)
Potency [14]: > 46 µM (inactive)
outcome [6]: inactive
Potency [9]: 1.26 µM (active)
Potency [10]: inactive
Potency [18]: inactive
Potency [13]: inactive

COc1ccccc1CN1CC[C@@]2(CCCN(C(=O)c3cccc(F)c3)C2)C1
Potency [1]: > 11.4 µM (inactive)
activity change, negative = inhibition [2]: -14.6% (inactive)
activity change, negative = inhibition [4]: -10.9% (inactive)
activity, negative = inhibition [5]: 10.2% (inactive)
Potency [14]: > 46 µM (inactive)
outcome [6]: inactive
Potency [7]: inactive
activity change, negative = inhibition [12]: 5.1% (inactive)
max response [12, 21]: 15.7%
max response [12, 22]: 25%
Potency [13]: inactive

c1cncc(CNc2nc(-c3ccoc3)nc3ccccc23)c1
Potency [1]: > 11.4 µM (inactive)
activity change, negative = inhibition [2]: 1.41% (inactive)
Potency [3]: 0.398 µM (active)
activity change, negative = inhibition [4]: -9.01% (inactive)
activity, negative = inhibition [5]: -4.87% (inactive)
Potency [17]: > 46 µM (inactive)
Potency [14]: > 46 µM (inactive)
outcome [6]: inactive
Potency [9]: 7.94 µM (active)
Potency [10]: inactive
outcome [19]: inactive
outcome [20]: inactive
Potency [18]: 44.7 µM (active)
Potency [13]: inactive

COc1c2c(nc3ccccc13)OC(C(C)(O)CO)C2 (stereo unspecified)
activity change, negative = inhibition [12]: 1.22% (inactive)
max response [12, 21]: -18%
max response [12, 22]: -12.2%

CCNc1ncc2nc(C)c(=O)n(CCC#N)c2n1
Potency [1]: > 11.4 µM (inactive)
activity change, negative = inhibition [2]: -5.37% (inactive)
Potency [3]: 12.6 µM (active)
activity change, negative = inhibition [4]: 8.37% (inactive)
activity, negative = inhibition [5]: -4.05% (inactive)
Potency [17]: > 9.22 µM (inactive)
Potency [14]: > 46 µM (inactive)
outcome [6]: inactive
Potency [7]: inactive
Potency [18]: inactive
Potency [13]: inactive

O=S(=O)(c1ccccc1)N1CCC2(CCCN(c3ncccn3)C2)CC1
Potency [1]: > 11.4 µM (inactive)
activity change, negative = inhibition [2]: 0.46% (inactive)
Potency [3]: 15.8 µM (active)
activity, negative = inhibition [5]: -0.568% (inactive)
Potency [14]: > 46 µM (inactive)
outcome [6]: inactive
Potency [7]: inactive
Potency [10]: inactive
Potency [15]: 0.398 µM (active)
activity change, negative = inhibition [12]: 7.3% (inactive)
max response [12, 21]: -5.51%
max response [12, 22]: 5.88%
Potency [13]: inactive

CC(=O)N1CCC[C@@]2(CCN(Cc3cc(C(F)(F)F)cc(C(F)(F)F)c3)C2)C1
Potency [1]: > 11.4 µM (inactive)
activity change, negative = inhibition [2]: -5.47% (inactive)
activity change, negative = inhibition [4]: 20.4% (inactive)
activity, negative = inhibition [5]: -6.41% (inactive)
Potency [14]: > 46 µM (inactive)
Potency [7]: inactive
activity change, negative = inhibition [12]: 5.56% (inactive)
max response [12, 21]: 8.88%
max response [12, 22]: 18.9%
Potency [13]: inactive

CC(C)NC(=O)N1CCC2(CC1)CCN(C(=O)c1csnn1)CC2
Potency [1]: > 11.4 µM (inactive)
activity change, negative = inhibition [2]: -2.2% (inactive)
Potency [3]: inactive
activity, negative = inhibition [5]: -6.49% (inactive)
Potency [14]: > 46 µM (inactive)
outcome [6]: inactive
Potency [7]: inactive
activity change, negative = inhibition [12]: 1.46% (inactive)
max response [12, 21]: -0.0052%
max response [12, 22]: 5.7%
Potency [13]: inactive
